# Experimental data: PubChem BioAssay (NCI)
# This is part of a sample that, as a whole, favours compounds with a hit. Of some 79,000 tested, about 15% had one in any assay. Values without a mark were called inactive. The source made the active and inactive calls. Cut-off read from the data, not from the text of the source: active = growth inhibition above about 70%; inactive = the rest.
# Assay: NCI Yeast Anticancer Drug Screen. Data for the bub3 strain (AID 167)
# Details: S. cerevisiae bub3 mutant strain, at 50.0 µM (retest, dose inferred, filed as 5.0), stronger effect = higher value
# Summary of the method: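 Whole-cell yeast assay. The mutant strain was incubated with compounds, and growth inhibition was determined by comparison with vehicle-treated cells.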
row,SMILES,growth inhibition
1,CCCCCCCCc1ccc2c3ccccc3c3ccccc3c2c1,-10%
2,O=C1C(=O)c2ccc(Br)cc2C(O)=C1C(c1ccccc1)c1ccccc1,70% (active)
3,CN(C)Cc1ccc2[nH]c3c(c2c1)CCCC3,85% (active)
4,COc1ccc(NC(=O)Nc2ccc(Cl)cc2)nn1,-7%
5,CO/N=C/c1cc(NC(=S)c2ccoc2C)ccc1Cl,34%
6,O=C(Sc1c(-c2ccccc2)c(=O)n(-c2ccccc2)c(=S)n1-c1ccccc1)c1cccs1,95% (active)
7,O=C1/C(=C/c2ccc(F)cc2)CNC/C1=C\c1ccc(F)cc1,37%
8,O=c1cc2cccccc-2cc1O,95% (active)
9,Oc1c(Br)cc(Br)cc1-c1ccccc1,100% (active)
10,C(=[CH]/[Sn]([c]1ccccc1)([c]1ccccc1)[c]1ccccc1)/c1ccccc1,85% (active)
11,CCCCCCCCCN1CCNC1=S,80% (active)
12,O=C1C/C(=C\c2ccccc2)C(=O)c2ccccc2N1,19%
13,CN(C)C(=O)Nc1ccc(Cc2ccc(NC(=O)N(C)C)cc2)cc1,-20%
14,C=C1CC(C)(COc2ccc3c(C)c(Cl)c(=O)oc3c2)OC1=O (stereo not given),94% (active)
15,CC[C@@]1(OP(=O)(O)O)C(=O)OCc2c1cc1n(c2=O)Cc2cc3ccccc3nc2-1,-15%
16,O=S(=O)(Sc1ccccc1)C(c1ccccc1)c1ccccc1,97% (active)
17,CCOC(=O)c1c(N)sc2c1CCCCC2,-42%
18,CCCCCCCCCCCCCCNCCN,96% (active)
19,CCCN(CCC)CCNc1ccc(C)c2sc3ccccc3c(=O)c12,99% (active)
20,CC1CC2(C)ON=C(c3ccccc3)N2c2ccccc2S1 (stereo not given),97% (active)

row,SMILES,growth inhibition
1,COc1ccc(N=NN2CCCC2)cc1,50%
2,S=C(Nc1ccccc1)NC1CC2C=CC1CC2 (stereo not given),0%
3,C=CCOC(=O)C(O)C(CC)CCCCC (stereo not given),91% (active)
4,NC(=O)c1ccccc1C(=O)O,9%
5,CS(=O)(=O)c1cc(=O)c2ccccc2s1,100% (active)
6,O=C([O][Sb]([O]C(=O)C(Cl)(Cl)Cl)([c]1ccccc1)([c]1ccccc1)[c]1ccccc1)C(Cl)(Cl)Cl,76% (active)
7,CCCCCCCCCCCCCCCCCCOP(=O)([O-])OCC[N+](C)(C)C,99% (active)
8,Nc1ccc(SCCCc2c(N)nc(N)nc2N)cc1,-12%
9,O=C1C=CC(=O)c2c1cc1ccccc1c2O,96% (active)
10,CCN(CC)CC(O)CNc1ccc(NCC(O)CCl)c2c1C(=O)c1ccccc1C2=O (stereo not given),97% (active)
11,N#Cc1c(N)nc2c(N=Nc3ccccc3)c(N)nn2c1Nc1ccccc1,31%
12,CC(O)c1c2ccccc2cc2ccccc12 (stereo not given),81% (active)
13,Cc1ccccc1NC(=O)C1C(=O)N(c2ccccc2C)C(=O)/C1=N/O (stereo not given),1%
14,O=Cc1ccc(-c2nccc3c2[nH]c2ccccc23)o1,14%
15,C=CC(C)(CCC=C(C)C)OC(=O)Nc1ccccc1 (stereo not given),-14%
16,Oc1ccc(-c2nnc(-c3ccc(Cl)cc3Cl)o2)cc1,91% (active)
17,C/C=C1\CC(C)(CC)C(C#N)(C#N)C(N)=C1C#N (stereo not given),-2%
18,Cc1nc(-c2ccccc2)nc2c1nc(C(C)C)n2Nc1ccccc1,35%
19,Cc1csc2c1C(=O)c1ccsc1C2=O,98% (active)
20,COc1cc(Nc2ccc(Oc3ccc(O)cc3)cc2)c2ncccc2c1,5%

# Same assay, conditions: S. cerevisiae bub3 mutant strain, at 50.0 µM, stronger effect = higher value
row,SMILES,growth inhibition
1,CCCCCCCCc1ccc2c3ccccc3c3ccccc3c2c1,8.65%
2,O=C1C(=O)c2ccc(Br)cc2C(O)=C1C(c1ccccc1)c1ccccc1,21.2%
3,CN(C)Cc1ccc2[nH]c3c(c2c1)CCCC3,45%
4,COc1ccc(NC(=O)Nc2ccc(Cl)cc2)nn1,-8.05%
5,CO/N=C/c1cc(NC(=S)c2ccoc2C)ccc1Cl,92.2% (active)
6,O=C(Sc1c(-c2ccccc2)c(=O)n(-c2ccccc2)c(=S)n1-c1ccccc1)c1cccs1,84% (active)
7,O=C1/C(=C/c2ccc(F)cc2)CNC/C1=C\c1ccc(F)cc1,79.8% (active)
8,O=c1cc2cccccc-2cc1O,91.5% (active)
9,Oc1c(Br)cc(Br)cc1-c1ccccc1,99.3% (active)
10,C(=[CH]/[Sn]([c]1ccccc1)([c]1ccccc1)[c]1ccccc1)/c1ccccc1,99.2% (active)
11,CCCCCCCCCN1CCNC1=S,54.3%
12,O=C1C/C(=C\c2ccccc2)C(=O)c2ccccc2N1,67%
13,CN(C)C(=O)Nc1ccc(Cc2ccc(NC(=O)N(C)C)cc2)cc1,7.95%
14,C=C1CC(C)(COc2ccc3c(C)c(Cl)c(=O)oc3c2)OC1=O (stereo not given),85.8% (active)
15,CC[C@@]1(OP(=O)(O)O)C(=O)OCc2c1cc1n(c2=O)Cc2cc3ccccc3nc2-1,77.2% (active)
16,O=S(=O)(Sc1ccccc1)C(c1ccccc1)c1ccccc1,62%
17,CCOC(=O)c1c(N)sc2c1CCCCC2,50.4%
18,CCCCCCCCCCCCCCNCCN,89.5% (active)
19,CCCN(CCC)CCNc1ccc(C)c2sc3ccccc3c(=O)c12,99.4% (active)
20,CC1CC2(C)ON=C(c3ccccc3)N2c2ccccc2S1 (stereo not given),87% (active)

row,SMILES,growth inhibition
1,COc1ccc(N=NN2CCCC2)cc1,90.5% (active)
2,S=C(Nc1ccccc1)NC1CC2C=CC1CC2 (stereo not given),19.6%
3,C=CCOC(=O)C(O)C(CC)CCCCC (stereo not given),54.4%
4,NC(=O)c1ccccc1C(=O)O,0.6%
5,CS(=O)(=O)c1cc(=O)c2ccccc2s1,31.6%
6,O=C([O][Sb]([O]C(=O)C(Cl)(Cl)Cl)([c]1ccccc1)([c]1ccccc1)[c]1ccccc1)C(Cl)(Cl)Cl,-69.9%
7,CCCCCCCCCCCCCCCCCCOP(=O)([O-])OCC[N+](C)(C)C,90.3% (active)
8,Nc1ccc(SCCCc2c(N)nc(N)nc2N)cc1,95% (active)
9,O=C1C=CC(=O)c2c1cc1ccccc1c2O,-5.75%
10,CCN(CC)CC(O)CNc1ccc(NCC(O)CCl)c2c1C(=O)c1ccccc1C2=O (stereo not given),12.4%
11,N#Cc1c(N)nc2c(N=Nc3ccccc3)c(N)nn2c1Nc1ccccc1,-30.6%
12,CC(O)c1c2ccccc2cc2ccccc12 (stereo not given),50.5%
13,Cc1ccccc1NC(=O)C1C(=O)N(c2ccccc2C)C(=O)/C1=N/O (stereo not given),-5.25%
14,O=Cc1ccc(-c2nccc3c2[nH]c2ccccc23)o1,8.9%
15,C=CC(C)(CCC=C(C)C)OC(=O)Nc1ccccc1 (stereo not given),8.05%
16,Oc1ccc(-c2nnc(-c3ccc(Cl)cc3Cl)o2)cc1,47.5%
17,C/C=C1\CC(C)(CC)C(C#N)(C#N)C(N)=C1C#N (stereo not given),50.9%
18,Cc1nc(-c2ccccc2)nc2c1nc(C(C)C)n2Nc1ccccc1,80.8% (active)
19,Cc1csc2c1C(=O)c1ccsc1C2=O,91.5% (active)
20,COc1cc(Nc2ccc(Oc3ccc(O)cc3)cc2)c2ncccc2c1,7.85%
